Inhibition data for 17 compounds are collected here from ChEMBL document CHEMBL1961873, “Compounds: GSK PKIS; Assays: Nanosyn kinase panel” (2012).

Each structure is given as a SMILES string.

Experiment [1] concerns the target Tyrosine-protein kinase CSK (Homo sapiens) (UniProt P41240). The conditions noted are these: at 1 µM.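 Note: each value is an averaged inhibition reading.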
In experiment [2] the target is T1, Discoidin domain-containing receptor 2 (Homo sapiens) (UniProt Q16832).
T1 sequence (whole entry): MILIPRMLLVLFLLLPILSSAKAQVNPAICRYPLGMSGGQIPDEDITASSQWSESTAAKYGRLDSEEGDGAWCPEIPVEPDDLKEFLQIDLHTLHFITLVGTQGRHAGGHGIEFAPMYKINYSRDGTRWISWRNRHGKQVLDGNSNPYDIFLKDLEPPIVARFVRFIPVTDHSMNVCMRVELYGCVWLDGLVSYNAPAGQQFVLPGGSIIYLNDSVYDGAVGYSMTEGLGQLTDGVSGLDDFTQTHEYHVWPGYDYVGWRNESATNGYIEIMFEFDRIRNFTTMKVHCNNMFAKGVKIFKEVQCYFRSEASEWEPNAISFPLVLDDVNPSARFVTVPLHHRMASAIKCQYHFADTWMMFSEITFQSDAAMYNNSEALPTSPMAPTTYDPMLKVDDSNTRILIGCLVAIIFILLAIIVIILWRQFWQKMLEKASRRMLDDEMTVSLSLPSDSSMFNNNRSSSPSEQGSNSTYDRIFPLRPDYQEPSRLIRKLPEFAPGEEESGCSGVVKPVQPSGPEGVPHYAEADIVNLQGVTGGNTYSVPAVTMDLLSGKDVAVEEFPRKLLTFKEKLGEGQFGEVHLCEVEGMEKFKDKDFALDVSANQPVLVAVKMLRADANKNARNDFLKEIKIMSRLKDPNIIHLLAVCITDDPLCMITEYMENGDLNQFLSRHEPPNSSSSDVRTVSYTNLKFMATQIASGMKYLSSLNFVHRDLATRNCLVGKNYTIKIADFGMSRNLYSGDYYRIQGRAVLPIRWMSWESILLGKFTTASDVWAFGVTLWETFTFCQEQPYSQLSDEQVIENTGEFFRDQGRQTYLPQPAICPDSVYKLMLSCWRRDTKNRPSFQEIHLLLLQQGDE
The conditions noted are these: at 0.1 µM.

The target of experiment [3] is T1, Discoidin domain-containing receptor 2 (Homo sapiens). As to conditions: at 1 µM.
The target of experiment [4] is Epidermal growth factor receptor (Homo sapiens) (UniProt P00533). As to conditions: at 0.1 µM.
Experiment [5] shares this target. As to conditions: at 1 µM.
The test system of experiment [6] is Epidermal growth factor receptor (Homo sapiens), P00533 [L858R]. As to conditions: at 0.1 µM.
Experiment [7] shares this test system. The conditions noted are these: at 1 µM.
Experiment [8] deals with Epidermal growth factor receptor (Homo sapiens), P00533 [L861Q]. As to conditions: at 0.1 µM.
The test system is the same in experiment [9]. The conditions noted are these: at 1 µM.
The subject of experiment [10] is Epidermal growth factor receptor (Homo sapiens), P00533 [T790M]. As to conditions: at 0.1 µM.

Usually inhibition stands for the relative decrease from the control value, in per cent.

Epidermal growth factor receptor (Homo sapiens), P00533 [L861Q], sequence (P00533 whole entry L861Q): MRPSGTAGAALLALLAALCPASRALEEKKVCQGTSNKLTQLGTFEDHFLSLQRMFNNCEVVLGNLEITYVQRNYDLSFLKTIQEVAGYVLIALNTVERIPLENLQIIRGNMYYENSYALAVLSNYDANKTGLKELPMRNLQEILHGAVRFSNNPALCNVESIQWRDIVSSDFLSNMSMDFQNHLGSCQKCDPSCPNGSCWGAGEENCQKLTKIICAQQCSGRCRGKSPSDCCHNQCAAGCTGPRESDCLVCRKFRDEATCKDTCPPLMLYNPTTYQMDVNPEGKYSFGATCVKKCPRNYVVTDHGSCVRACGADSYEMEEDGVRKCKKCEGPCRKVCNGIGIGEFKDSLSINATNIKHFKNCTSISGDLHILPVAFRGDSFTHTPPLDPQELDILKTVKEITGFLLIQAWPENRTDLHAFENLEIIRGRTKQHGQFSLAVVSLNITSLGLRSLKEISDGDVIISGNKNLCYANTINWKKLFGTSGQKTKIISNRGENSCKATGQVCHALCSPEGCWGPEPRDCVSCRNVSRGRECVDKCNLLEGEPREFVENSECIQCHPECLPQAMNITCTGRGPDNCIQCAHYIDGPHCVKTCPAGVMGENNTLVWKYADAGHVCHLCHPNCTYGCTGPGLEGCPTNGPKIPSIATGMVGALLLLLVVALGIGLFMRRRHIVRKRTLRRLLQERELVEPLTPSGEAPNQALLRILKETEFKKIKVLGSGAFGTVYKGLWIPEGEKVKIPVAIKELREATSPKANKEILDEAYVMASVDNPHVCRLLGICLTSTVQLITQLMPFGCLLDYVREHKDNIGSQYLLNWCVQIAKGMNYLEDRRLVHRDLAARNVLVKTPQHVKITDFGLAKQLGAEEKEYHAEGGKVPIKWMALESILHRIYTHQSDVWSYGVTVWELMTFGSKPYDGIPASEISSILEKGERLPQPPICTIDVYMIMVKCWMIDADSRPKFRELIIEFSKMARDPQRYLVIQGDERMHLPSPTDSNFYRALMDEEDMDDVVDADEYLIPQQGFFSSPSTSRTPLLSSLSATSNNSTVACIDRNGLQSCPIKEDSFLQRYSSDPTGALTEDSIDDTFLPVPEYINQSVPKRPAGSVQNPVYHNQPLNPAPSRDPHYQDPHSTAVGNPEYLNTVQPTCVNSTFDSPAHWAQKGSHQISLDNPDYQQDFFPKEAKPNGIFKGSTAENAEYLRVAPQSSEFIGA
Epidermal growth factor receptor (Homo sapiens), P00533 [T790M], sequence (P00533 whole entry T790M): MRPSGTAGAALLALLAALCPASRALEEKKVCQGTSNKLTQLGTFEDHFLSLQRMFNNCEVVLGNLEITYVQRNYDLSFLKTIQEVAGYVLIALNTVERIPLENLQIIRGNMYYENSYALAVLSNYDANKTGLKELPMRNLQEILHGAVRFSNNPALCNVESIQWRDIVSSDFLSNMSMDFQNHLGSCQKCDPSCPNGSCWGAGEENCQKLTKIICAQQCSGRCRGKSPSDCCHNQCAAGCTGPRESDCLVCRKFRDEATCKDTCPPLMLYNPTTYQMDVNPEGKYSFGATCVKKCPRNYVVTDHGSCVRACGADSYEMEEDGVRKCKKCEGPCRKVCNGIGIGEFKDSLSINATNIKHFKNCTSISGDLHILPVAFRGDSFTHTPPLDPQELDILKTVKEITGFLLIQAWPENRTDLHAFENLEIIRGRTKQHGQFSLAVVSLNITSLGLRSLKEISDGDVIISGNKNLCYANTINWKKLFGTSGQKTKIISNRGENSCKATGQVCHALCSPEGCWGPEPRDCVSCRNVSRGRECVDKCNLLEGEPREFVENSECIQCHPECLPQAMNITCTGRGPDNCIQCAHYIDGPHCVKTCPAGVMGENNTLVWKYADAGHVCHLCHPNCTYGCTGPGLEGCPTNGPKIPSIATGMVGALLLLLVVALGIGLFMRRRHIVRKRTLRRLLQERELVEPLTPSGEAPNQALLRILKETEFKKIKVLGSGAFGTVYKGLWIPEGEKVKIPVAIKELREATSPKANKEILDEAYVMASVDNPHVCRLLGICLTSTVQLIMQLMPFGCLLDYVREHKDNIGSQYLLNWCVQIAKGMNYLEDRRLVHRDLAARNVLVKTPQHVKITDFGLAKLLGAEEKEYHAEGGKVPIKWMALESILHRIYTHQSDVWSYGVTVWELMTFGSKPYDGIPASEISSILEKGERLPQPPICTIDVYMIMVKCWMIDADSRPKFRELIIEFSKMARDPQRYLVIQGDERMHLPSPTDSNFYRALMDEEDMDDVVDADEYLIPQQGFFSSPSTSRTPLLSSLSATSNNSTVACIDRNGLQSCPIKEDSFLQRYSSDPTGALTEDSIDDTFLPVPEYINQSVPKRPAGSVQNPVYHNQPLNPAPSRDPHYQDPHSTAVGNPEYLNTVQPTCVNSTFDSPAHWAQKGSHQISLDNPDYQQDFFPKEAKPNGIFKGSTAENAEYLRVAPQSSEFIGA
Epidermal growth factor receptor (Homo sapiens), sequence (P00533 whole entry): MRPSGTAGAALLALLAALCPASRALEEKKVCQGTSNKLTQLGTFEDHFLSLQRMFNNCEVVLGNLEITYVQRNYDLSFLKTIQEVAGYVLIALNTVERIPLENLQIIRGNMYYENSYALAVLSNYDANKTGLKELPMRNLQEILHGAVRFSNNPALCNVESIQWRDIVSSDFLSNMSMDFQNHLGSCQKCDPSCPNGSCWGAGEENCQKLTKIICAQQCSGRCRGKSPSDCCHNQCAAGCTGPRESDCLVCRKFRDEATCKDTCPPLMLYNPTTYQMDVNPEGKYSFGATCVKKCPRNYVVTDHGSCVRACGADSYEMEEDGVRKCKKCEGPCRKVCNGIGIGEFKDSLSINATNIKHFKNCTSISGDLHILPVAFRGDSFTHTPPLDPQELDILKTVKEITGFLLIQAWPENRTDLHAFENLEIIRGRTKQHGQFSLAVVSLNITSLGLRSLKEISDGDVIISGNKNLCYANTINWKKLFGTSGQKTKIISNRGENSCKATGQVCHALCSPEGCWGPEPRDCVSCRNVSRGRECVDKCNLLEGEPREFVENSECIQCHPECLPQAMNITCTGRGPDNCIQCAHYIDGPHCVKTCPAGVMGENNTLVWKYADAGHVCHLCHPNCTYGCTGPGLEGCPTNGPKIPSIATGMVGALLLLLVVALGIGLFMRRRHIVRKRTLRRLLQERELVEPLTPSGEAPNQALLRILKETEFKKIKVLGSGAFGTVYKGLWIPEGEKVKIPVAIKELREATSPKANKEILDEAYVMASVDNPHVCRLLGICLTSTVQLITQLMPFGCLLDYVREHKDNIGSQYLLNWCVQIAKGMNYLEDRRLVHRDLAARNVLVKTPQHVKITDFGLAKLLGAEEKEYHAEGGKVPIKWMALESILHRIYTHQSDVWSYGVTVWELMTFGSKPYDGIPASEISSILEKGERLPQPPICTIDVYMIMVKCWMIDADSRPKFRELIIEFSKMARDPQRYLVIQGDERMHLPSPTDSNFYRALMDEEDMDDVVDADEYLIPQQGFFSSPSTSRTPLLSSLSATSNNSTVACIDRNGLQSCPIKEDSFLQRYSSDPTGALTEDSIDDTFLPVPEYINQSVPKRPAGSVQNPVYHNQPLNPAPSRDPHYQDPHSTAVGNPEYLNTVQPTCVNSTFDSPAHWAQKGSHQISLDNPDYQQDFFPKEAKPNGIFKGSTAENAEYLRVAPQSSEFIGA
Epidermal growth factor receptor (Homo sapiens), P00533 [L858R], sequence (P00533 whole entry L858R): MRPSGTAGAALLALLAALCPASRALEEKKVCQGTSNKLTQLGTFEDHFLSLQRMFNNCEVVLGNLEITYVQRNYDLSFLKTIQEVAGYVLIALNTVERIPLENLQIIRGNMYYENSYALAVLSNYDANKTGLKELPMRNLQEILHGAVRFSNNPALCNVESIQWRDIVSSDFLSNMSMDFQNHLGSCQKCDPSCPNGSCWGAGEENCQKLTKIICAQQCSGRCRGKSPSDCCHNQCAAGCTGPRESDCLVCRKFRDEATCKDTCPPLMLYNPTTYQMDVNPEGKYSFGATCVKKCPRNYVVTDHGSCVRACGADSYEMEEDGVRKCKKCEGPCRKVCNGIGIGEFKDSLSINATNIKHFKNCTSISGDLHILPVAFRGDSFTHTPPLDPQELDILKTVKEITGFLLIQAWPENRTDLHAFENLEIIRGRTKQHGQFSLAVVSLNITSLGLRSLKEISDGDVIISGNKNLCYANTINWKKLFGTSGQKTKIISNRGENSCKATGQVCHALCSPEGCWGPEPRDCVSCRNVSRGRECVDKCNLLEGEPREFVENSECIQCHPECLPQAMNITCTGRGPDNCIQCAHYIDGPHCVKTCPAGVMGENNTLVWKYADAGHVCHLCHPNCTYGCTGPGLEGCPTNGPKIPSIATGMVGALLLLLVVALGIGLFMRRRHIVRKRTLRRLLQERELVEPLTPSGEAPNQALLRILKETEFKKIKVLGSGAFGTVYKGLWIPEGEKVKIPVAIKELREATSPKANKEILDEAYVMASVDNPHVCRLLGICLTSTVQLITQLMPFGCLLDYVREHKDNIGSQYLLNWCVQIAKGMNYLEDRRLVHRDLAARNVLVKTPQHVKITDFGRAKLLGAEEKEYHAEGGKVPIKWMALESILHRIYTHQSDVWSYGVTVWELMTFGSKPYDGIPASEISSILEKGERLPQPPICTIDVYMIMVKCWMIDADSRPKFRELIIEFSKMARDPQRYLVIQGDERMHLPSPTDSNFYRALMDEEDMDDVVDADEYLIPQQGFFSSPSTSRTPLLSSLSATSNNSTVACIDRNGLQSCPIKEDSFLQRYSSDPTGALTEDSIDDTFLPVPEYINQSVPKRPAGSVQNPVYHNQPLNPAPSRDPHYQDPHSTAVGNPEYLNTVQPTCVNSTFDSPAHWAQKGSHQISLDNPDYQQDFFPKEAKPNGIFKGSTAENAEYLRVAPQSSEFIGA

Turning to `CC(C)(CO)CNC(=O)c1ccc2c(c1)/C(=N/Nc1ccc(S(N)(=O)=O)cc1)C(=O)N2`, the inhibition in experiment [1] is -0.3%; in experiment [2], -1.82%; in [3] it was 3.39%; in experiment [4] it was 5.33%; in [5], 5.03%; in experiment [6] it was -3.09%. Besides, the inhibition in experiment [7] is -0.53%; in experiment [8], -0.63%; in experiment [9], -0.88%; in experiment [10], -1.56%.

With `Cc1cccc(Nc2ncc(-c3ccccc3)o2)c1`, the inhibition is 0.89% in experiment [1]; 0.22% in experiment [2]; 0.44% in experiment [3]; 2.11% in [4]; 2.82% in experiment [5]; 0.79% in experiment [6]. The inhibition in [7] is 2.98%; in [8], -0.45%; in [9], 1.8%; in experiment [10], 0.73%.

On to `CCCN(CCS(C)(=O)=O)Cc1ccc(-c2ccc3ncnc(Nc4ccc(OCc5cccc(F)c5)c(Cl)c4)c3c2)o1`, for which the inhibition in experiment [1] is 5.5%; in [2] it was 1.06%; in experiment [3] it was 1.68%; in experiment [4], 77.6%; in experiment [5], 78.4%; in experiment [6] it was 53.4%. For the same compound, the inhibition worked out at 95% in [7], 53% in experiment [8], 88.2% in experiment [9] and 2.23% in [10].

For `O=S(=O)(CCNCc1ccc(-c2ccc3ncnc(Nc4ccc(OCc5cccc(F)c5)c(Cl)c4)c3c2)o1)c1ccccc1`, the inhibition in [1] was 6.6%; in experiment [2], 5.04%; in experiment [3] it was 6.18%; in experiment [4], 65.3%; in [5], 83.3%; in experiment [6] it was 32.6%. Besides, the inhibition in experiment [7] was 79.5%; in experiment [8], 39.2%; in experiment [9], 78.2%; in experiment [10] it was 2.92%.

As for `CNC(=O)c1cccc(C#Cc2cncnc2Nc2ccc(OCc3cccc(F)c3)c(Cl)c2)c1`, the inhibition in experiment [1] is 3.24%; in [2], 0.18%; in experiment [3] it was 4.52%; in experiment [4] it was 62.1%; in experiment [5], 82.2%; in [6] it was 13.8%. Also, the inhibition turned out to be 62.1% in [7], 25.9% in [8], 45.7% in experiment [9] and 1.03% in experiment [10].

On to `CCc1nn2ncccc2c1-c1ccnc(NC2CC2)n1`, for which the inhibition in experiment [1] turned out to be 1.97%; in experiment [2], 1.02%; in experiment [3], 1.6%; in experiment [4] it was 2.78%; in experiment [5] it was 4.33%; in [6] it was 1.84%. In addition, the inhibition in [7] was found to be 0.95%; in experiment [8], 1.81%; in [9] it was 2.47%; in experiment [10], 1.44%.

With `CNC(=O)c1cc(-c2ccc(F)cc2)cc(-c2ccc(S(=O)(=O)N3CCCC3)cc2)c1N`, the inhibition was determined as 2.28% in [1]; 1.09% in experiment [2]; 1.38% in experiment [3]; 5.94% in experiment [4]; 6.92% in experiment [5]; 0.45% in experiment [6]. Besides, the inhibition was determined as 5.35% in [7], 2.56% in [8], 4.86% in experiment [9] and 0.67% in [10].

Take `c1ccc(-c2nc3n(c2-c2ccc4c(c2)OCO4)CCC3)nc1`: the inhibition in experiment [1] was determined as 1.76%; in [2] it was 0.99%; in [3] it was 0.78%; in experiment [4], 1.53%; in experiment [5], 0.21%; in experiment [6], 0.88%. The inhibition in [7] was -1.2%; in [8], 0.86%; in experiment [9], 1.07%; in [10], 0.12%.

As to `COc1ccc2c(-c3ccnc(Nc4cccc(OC(F)(F)F)c4)n3)cnn2n1`, the inhibition came to 12.2% in experiment [1]; 1.53% in experiment [2]; 3.16% in [3]; 1.3% in [4]; 2.97% in experiment [5]; 4.17% in experiment [6]. The inhibition came to 5.43% in [7], 2.8% in experiment [8], 4.76% in experiment [9] and 2.35% in experiment [10].

As to `CCn1c(-c2nonc2N)nc2c(C#CC(C)(C)O)nc(OC[C@H](N)c3ccccc3)cc21`, the inhibition in experiment [1] was found to be 2.13%; in experiment [2] it was 1.12%; in [3], 1.65%; in [4], 2.01%; in experiment [5], 13.4%; in [6] it was 1.93%. The inhibition in experiment [7] is 1.86%; in [8], -0.13%; in experiment [9] it was 2.36%; in experiment [10], 1.22%.

Turning to `NS(=O)(=O)c1ccc(Nc2ncc(-c3ccccc3)o2)cc1`, the inhibition in experiment [1] came out at 5.89%; in experiment [2], 1.76%; in [3], 4.71%; in experiment [4] it was 1.02%; in experiment [5], 1.18%; in experiment [6], 2.83%. For the same compound, the inhibition in [7] is 6.04%; in experiment [8] it was 2.61%; in experiment [9], 2.73%; in experiment [10], 0.68%.

As for `COc1cc(N2CCN(C(C)C)CC2)ccc1Nc1nc(Nc2ccc(F)cc2C(N)=O)c2cc[nH]c2n1`, the inhibition in [1] came to 0.44%; in experiment [2], 0.99%; in [3], 0.35%; in experiment [4], 5.2%; in [6], 1.78%; in [7], 39.2%. The values for the inhibition in [8], in experiment [9] and in experiment [10] were 3.8%, 23.1% and 26.4%, respectively.

Regarding `COc1ccc(-c2nn3ncccc3c2-c2ccnc(Nc3ccc4c(c3)OCCO4)n2)cc1`, the inhibition in experiment [1] is 2.25%; in experiment [2], 17.7%; in experiment [3], 79.8%; in [4], 0.51%; in experiment [5], 34.1%; in experiment [6] it was 8.22%. For the same compound, the inhibition was found to be 57.4% in [7], 5.78% in [8], 34.3% in [9] and 0.7% in experiment [10].

With `Nc1nc(-c2ccc(F)cc2)c(-c2ccc3ncccc3n2)s1`, the inhibition in [1] was 5.38%; in experiment [2] it was 0.01%; in [3] it was -5.99%; in experiment [4], 2.98%; in [5], 21.7%; in experiment [6], 13.1%. In addition, the inhibition in [7] is 60.5%; in experiment [8], 6.11%; in [9] it was 22.4%; in experiment [10], 1.84%.

Take `COC(=O)Nc1nc2ccc(Oc3ccc(NC(=O)Nc4cccc(Cl)c4)cc3)cc2[nH]1`: the inhibition is 5.95% in [1]; 84.2% in [2]; 85.2% in experiment [3]; 3.42% in [4]; 7.64% in [5]; -0.65% in experiment [6]. Besides, the inhibition is 2.43% in experiment [7], -0.21% in experiment [8], -0.8% in experiment [9] and -1.18% in experiment [10].

As to `O=C(O[C@H]1CN[C@H](C#Cc2cc3ncnc(Nc4ccc(Cc5ccccc5)cc4)c3s2)C1)N1CCOCC1`, the inhibition was 2.39% in [1]; -1.8% in experiment [2]; -1.26% in [3]; 27.8% in experiment [4]; 69.9% in experiment [5]; 1.68% in experiment [6]. Further, the inhibition in experiment [7] came to 11.4%; in [8], 15.1%; in [9], 26.9%; in experiment [10], 1.18%.

For `N#Cc1c(NC(=O)c2ccc(F)cc2)sc2c1CCCC2`, the inhibition was 0.65% in experiment [1]; 0.36% in experiment [2]; -0.2% in [3]; 0.63% in [4]; 1.78% in [5]; 0.66% in [6]. Besides, the inhibition in [7] is 2.49%; in [8] it was -0.06%; in [9], -1.78%; in [10] it was -0.49%.
